# Experimental data reported in the supplement of paper PMC8728848.
# The sample as a whole holds a higher share of the strongest signals than the screen did.
# What was measured:
# Test in all cases: glycan array binding signal (z-score within array); higher = stronger binding
# Conditions in all cases: glycan notation: IUPAC condensed, linker removed
# [1] = biological target: GlcNAc(b1-3)Gal(b1-4)GlcNAc(b1-2)Man(a1-3)[GlcNAc(b1-3)Gal(b1-4)GlcNAc(b1-2)Man(a1-6)]Man(b1-4)GlcNAc(b1-4)GlcNAc
# How it was run: (§1)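 From the Consortium for Functional Glycomics database, 3228 arrays were curated, keeping only those whose protein sequence was available. Binding is given as a within-array Z-score averaged across arrays sharing a protein sequence and across linkers. Negative Z-scores can be read as non-binding.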
# [2] = biological target: GlcNAc(b1-3)Gal(b1-4)GlcNAc(b1-3)Gal(b1-4)GlcNAc(b1-2)Man(a1-3)[GlcNAc(b1-3)Gal(b1-4)GlcNAc(b1-3)Gal(b1-4)GlcNAc(b1-2)Man(a1-6)]Man(b1-4)GlcNAc(b1-4)GlcNAc
# How it was run: as §1
# [3] = biological target: GlcNAc(b1-3)Gal(b1-4)GlcNAc(b1-6)[Gal(b1-3)]GalNAc
# How it was run: as §1
# [4] = biological target: GlcNAc(b1-3)Gal(b1-4)GlcNAc(b1-6)[GlcNAc(b1-3)Gal(b1-3)]GalNAc
# How it was run: as §1
# GlcNAc(b1-3)Man = biological target: GlcNAc(b1-3)Man
# How it was run: as §1
# [5] = biological target: GlcNAc(b1-4)GlcNAc(b1-4)GlcNAc(b1-4)GlcNAc(b1-4)GlcNAc(b1-4)GlcNAc
# How it was run: as §1
# [6] = biological target: GlcNAc6S(b1-3)Gal(b1-4)GlcNAc
# How it was run: as §1
# [7] = biological target: Man(a1-2)Man(a1-6)[Man(a1-3)]Man(a1-6)[Man(a1-2)Man(a1-2)Man(a1-3)]Man(b1-4)GlcNAc(b1-4)GlcNAc
# How it was run: as §1
# Man(b1-4)GlcNAc = biological target: Man(b1-4)GlcNAc
# How it was run: as §1
# Neu5Ac(a2-3)Gal = biological target: Neu5Ac(a2-3)Gal
# How it was run: as §1
# [8] = biological target: Neu5Ac(a2-3)Gal(b1-3)GalNAc6S
# How it was run: as §1
# [9] = biological target: Neu5Ac(a2-3)Gal(b1-3)GlcNAc(b1-2)[Neu5Ac(a2-3)Gal(b1-3)GlcNAc(b1-4)]Man(a1-6)[Neu5Ac(a2-3)Gal(b1-3)GlcNAc(b1-2)Man(a1-3)]Man(b1-4)GlcNAc(b1-4)GlcNAc
# How it was run: as §1
# [10] = biological target: Neu5Ac(a2-3)Gal(b1-3)GlcNAc(b1-3)Gal(b1-3)GlcNAc
# How it was run: as §1
# [11] = biological target: Neu5Ac(a2-3)Gal(b1-3)GlcNAc(b1-6)GalNAc
# How it was run: as §1
# [12] = biological target: Neu5Ac(a2-3)Gal(b1-3)[Fuc(a1-4)]GlcNAc(b1-3)Gal(b1-4)[Fuc(a1-3)]GlcNAc
# How it was run: as §1
# Neu5Ac(a2-3)Gal(b1-4)Glc = biological target: Neu5Ac(a2-3)Gal(b1-4)Glc
# How it was run: as §1
# [13] = biological target: Neu5Ac(a2-3)Gal(b1-4)GlcNAc(b1-2)[Neu5Ac(a2-3)Gal(b1-4)GlcNAc(b1-4)]Man(a1-3)[GlcNAc(b1-4)][Neu5Ac(a2-3)Gal(b1-4)GlcNAc(b1-4)Man(a1-6)]Man(b1-4)GlcNAc(b1-4)GlcNAc
# How it was run: as §1
# [14] = biological target: Neu5Ac(a2-3)Gal(b1-4)GlcNAc(b1-6)[Neu5Ac(a2-3)Gal(b1-3)]GalNAc
# How it was run: as §1
# [15] = biological target: Neu5Ac(a2-3)Gal(b1-4)[Fuc(a1-3)]GlcNAc(b1-3)Gal(b1-4)GlcNAc
# How it was run: as §1
# [16] = biological target: Neu5Ac(a2-3)Gal(b1-4)[Fuc(a1-3)]GlcNAc(b1-3)Gal(b1-4)[Fuc(a1-3)]GlcNAc(b1-3)Gal(b1-4)[Fuc(a1-3)]GlcNAc
# How it was run: as §1
# [17] = biological target: Neu5Ac(a2-3)Gal(b1-4)[Fuc(a1-3)]GlcNAc(b1-3)GalNAc
# How it was run: as §1
# [18] = biological target: Neu5Ac(a2-6)Gal(b1-3)GlcNAc(b1-3)[Gal(b1-4)GlcNAc(b1-6)]Gal(b1-4)Glc
# How it was run: as §1
# [19] = biological target: Neu5Ac(a2-6)Gal(b1-4)GlcNAc(b1-2)Man(a1-6)[Gal(b1-4)GlcNAc(b1-2)Man(a1-3)]Man(b1-4)GlcNAc(b1-4)GlcNAc
# How it was run: as §1
# [20] = biological target: Neu5Ac(a2-6)Gal(b1-4)GlcNAc(b1-3)Gal(b1-4)GlcNAc(b1-3)Gal(b1-4)GlcNAc
# How it was run: as §1
# [21] = biological target: Neu5Ac(a2-6)Gal(b1-4)GlcNAc(b1-3)Gal(b1-4)[Fuc(a1-3)]GlcNAc(b1-3)Gal(b1-4)[Fuc(a1-3)]GlcNAc
# How it was run: as §1
# [22] = biological target: Neu5Ac(a2-8)Neu5Ac(a2-8)Neu5Ac(a2-3)[GalNAc(b1-4)]Gal(b1-4)Glc
# How it was run: as §1
# [23] = biological target: Neu5Ac(a2-8)Neu5Ac(a2-8)Neu5Ac(a2-8)Neu5Ac(a2-3)[GalNAc(b1-4)]Gal(b1-4)Glc
# How it was run: as §1
# [24] = biological target: Neu5Ac(a2-8)Neu5Gc(a2-3)Gal(b1-4)GlcNAc
# How it was run: as §1
# [25] = biological target: Neu5Gc(a2-3)Gal(b1-3)GlcNAc
# How it was run: as §1
binder,measurement,setting,value
LF82 (Escherichia coli) (protein) ADWGPCRTASGDPFIFVTSFTKNIQNPTDNVTGQTYPDFYQWALGDKYSGVCECPSPNPTEARPTLYKTESTLAAGHNSTYFKITNNLEVSTRVYIANVGNVQVPFINKSNSQPGRECDQPTFGWTTGSKGQLSLYIAKPFVGEQNIPQTIIVSVFGTKKENVYSSVPISQVLLSGKVTVTQGCELAAGTSLDIDFGEYQAHDFKGRTGQPPQNVQKIQKELTFNCTNISDGVHIYLSLEGTPNAAYPSAISLGNADVGAVIEDGKGNILKPNDSNSLLEMNPGSLYEYVKRKVTTTITAYPVSTTGKLPAAGDYSGVATMHVELDGGGGGGGGGGATTDLGAKGTLKFSLKISQGHHHHHH,glycan array binding signal (z-score),[1],-0.713
same,glycan array binding signal (z-score),[2],1.79
same,glycan array binding signal (z-score),[3],-0.509
same,glycan array binding signal (z-score),[4],0.416
same,glycan array binding signal (z-score),GlcNAc(b1-3)Man,0.644
same,glycan array binding signal (z-score),[5],-1.17
same,glycan array binding signal (z-score),[6],-0.173
same,glycan array binding signal (z-score),[7],0.244
same,glycan array binding signal (z-score),Man(b1-4)GlcNAc,0.456
same,glycan array binding signal (z-score),Neu5Ac(a2-3)Gal,0.191
same,glycan array binding signal (z-score),[8],0.435
same,glycan array binding signal (z-score),[9],4.88
same,glycan array binding signal (z-score),[10],-0.469
same,glycan array binding signal (z-score),[11],-0.373
same,glycan array binding signal (z-score),[12],-0.501
same,glycan array binding signal (z-score),Neu5Ac(a2-3)Gal(b1-4)Glc,0.503
same,glycan array binding signal (z-score),[13],2.08
same,glycan array binding signal (z-score),[14],-0.112
same,glycan array binding signal (z-score),[15],0.281
same,glycan array binding signal (z-score),[16],0.12
same,glycan array binding signal (z-score),[17],0.56
same,glycan array binding signal (z-score),[18],2.17
same,glycan array binding signal (z-score),[19],0.283
same,glycan array binding signal (z-score),[20],0.668
same,glycan array binding signal (z-score),[21],0.159
same,glycan array binding signal (z-score),[22],-0.553
same,glycan array binding signal (z-score),[23],2.59
same,glycan array binding signal (z-score),[24],-0.211
same,glycan array binding signal (z-score),[25],3.85
